# From PubChem BioAssay
# “And” between values parts separate entries of the source, which are not always exact repeats. Equal values may be shown once. Where a structure was tested more than once in an assay, its records may differ in their call. The source made the active and inactive calls. Rule as the data show it, unless noted: active = parasite load remaining mostly below about 12% (no sharp cut-off); inactive = mostly above about 10%.
# Key:
# [1] = P. berghei load reduction in hepatocytes – cell-based, HepG2, luciferase luminescence, HepG2 viability, primary screen (AID 624349);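 also: 100% = mean of DMSO negative control wells on the same plate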; conditions: P. berghei liver stage in HepG2, luciferase luminescence, concentration not given here; parasite load remaining: stronger effect = lower value; viability: measured here: HepG2 viability without parasites
# [2] = test system: Hepatitis C virus NS3 helicase; assay: blockers of NS3h binding to ssDNA – biochemical, fluorescence polarization, LOPAC1280 library, primary screen (AID 687035; in the data active = inhibition above about 37%); conditions: Purified HCV NS3 helicase, Cy5-dT15 ssDNA binding fluorescence polarization; stronger effect = higher value; concentration not given here
# [3] = compounds altering Cy5-DNA-NS3h complex signal – biochemical, LOPAC1280, artefact control for HCV NS3 helicase inhibitor project (AID 687037; call rule not given here); conditions: Cy5-DNA-NS3h complex fluorescence interference counterscreen
# [4] = Wnt pathway potentiators raising nuclear beta-catenin – imaging, WNT3A-conditioned medium, mouse C2C12, NPC library, primary screen (AID 1117326; in the data active = nuclear beta-catenin stimulation mostly above about 4.2%, no sharp cut-off; inactive = mostly below about 10%); conditions: stronger effect = higher value
# [5] = stimulators of insulin release from INS-1E, primary screen, cell-based, 5 mM glucose, NPC library (AID 1117329;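 active = compound raises insulin release from rat beta cells at 5 mM glucose, no numeric limit stated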); conditions: rat INS-1E insulin secretion, at 10 µM, stronger effect = higher value
# [6] = growth inhibition of GSK3B-pretreated HCT116 cells – cell-based, CellTiter-Glo, 0.2 to 20 µM (AID 1117336;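 active = compounds lowering colon cancer cell viability after pretreatment blocking the GSK3B kinase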); conditions: HCT116 viability after GSK3B inhibitor, at 20 µM, stronger effect = higher value
# [7] = inhibition of endothelial tube formation, primary screen, imaging, VEGF stimulated, CD31 staining, tube area, NPC library (AID 1117340;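 active = compound that reduces growth-factor-driven endothelial tube area in a mixed cell culture, no cutoff stated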); conditions: VEGF-stimulated ADSC/ECFC co-culture, at 10 µM, stronger effect = higher value
# [8] = GLP1 release stimulators, primary, NCI-H716, NPC library (AID 1117341;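 active = compound raises GLP1 secretion from the human gut endocrine cells, with no numeric limit stated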); conditions: NCI-H716 cells, at 10 µM, stronger effect = higher value
# [9] = HCT116 colon cancer cell growth inhibition, primary screen, CellTiter-Glo luminescence, NPC library (AID 1117342;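 active = compounds that lower survival of HCT116 colon cancer cells in the luminescence readout, no numeric limit stated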); conditions: at 20 µM (top of the series)
# [10] = reduced SW480 viability measured with CellTiter-Glo, NPC library, primary (AID 1117343;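 active = compounds that lower viability of the colon cancer cells in the luminescence readout, with no numeric limit stated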); conditions: CellTiter-Glo luminescence; at 20 µM (top of the series)
# [11] = NPC library primary testing for decreased DLD-1 cell viability via CellTiter-Glo (AID 1117346;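 active = compounds that lower survival of DLD-1 colon cancer cells in the luminescence readout, no cutoff given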); conditions: DLD-1 viability, CellTiter-Glo luminescence; at 20 µM (top of the series)
# [12] = biological target: 6-phosphogluconate dehydrogenase, decarboxylating (Homo sapiens) (UniProt P52209); assay: inhibition of human phosphogluconate dehydrogenase – biochemical, recombinant enzyme, NADPH absorbance, primary screen (AID 1159550;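 active = at least 20% inhibition of 6-phosphogluconate dehydrogenase activity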); conditions: recombinant 6PGD, NADPH absorbance 341 nm; at 10 µM; stronger effect = higher value
# Sequence of 6-phosphogluconate dehydrogenase, decarboxylating (Homo sapiens) (P52209 whole entry, looked up): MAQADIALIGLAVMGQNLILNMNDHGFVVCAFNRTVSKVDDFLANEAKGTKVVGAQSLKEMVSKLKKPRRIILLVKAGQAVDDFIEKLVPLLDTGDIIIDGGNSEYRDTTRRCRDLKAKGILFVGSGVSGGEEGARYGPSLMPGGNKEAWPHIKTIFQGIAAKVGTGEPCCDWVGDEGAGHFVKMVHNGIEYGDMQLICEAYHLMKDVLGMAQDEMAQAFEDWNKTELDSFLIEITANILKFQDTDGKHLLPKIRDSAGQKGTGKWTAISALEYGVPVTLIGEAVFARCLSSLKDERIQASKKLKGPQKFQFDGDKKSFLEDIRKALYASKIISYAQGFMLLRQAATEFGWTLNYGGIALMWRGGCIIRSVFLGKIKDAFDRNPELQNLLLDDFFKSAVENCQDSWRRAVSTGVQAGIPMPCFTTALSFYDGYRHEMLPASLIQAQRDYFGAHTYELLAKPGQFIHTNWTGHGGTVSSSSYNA
# [13] = signal quenchers or enhancers, Cy5 substrate/SSB – biochemical, NIH Clinical Collection, E. coli SSB, artefact control for HCV NS3 helicase inhibitor project (AID 743268; call rule not given here); conditions: Cy5-oligo bound E. coli SSB, fluorescence interference
# [14] = test system: Hepatitis C virus NS3 helicase; assay: blockers of NS3h binding to DNA – biochemical, fluorescence polarization, NIH Clinical Collection, primary screen (AID 743270; call rule not given here); conditions: NS3 helicase binding to Cy5-dT15 DNA, stronger effect = higher value, concentration not given here
# [15] = biological target: Single-stranded DNA-binding protein (Escherichia coli (strain K12)) (UniProt P0AGE0); assay: SSB-ssDNA binding inhibitors – biochemical, fluorescence polarization, NIH Clinical Collection, counter-screen for HCV NS3 helicase inhibitor project (AID 743271; in the data active = inhibition above about 28%); conditions: E. coli SSB-DNA binding, stronger effect = higher value, concentration not given here
# [16] = compounds distorting NS3 helicase fluorescence signal – biochemical, NIH Clinical Collection, artefact control for HCV NS3 helicase inhibitor project (AID 743272; call rule not given here;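 also: HCV NS3 helicase with a Cy5 labelled single stranded DNA probe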); conditions: fluorescence interference counterscreen, HCV NS3 helicase assay; stronger effect = lower value
SMILES,parasite load remaining [1],viability [1],inhibition [2],fluorescence ratio (interference) [3],nuclear beta-catenin stimulation ([4]; at 10 µM),"nuclear beta-catenin stimulation ([4]; stimulation, at 2 µM) [%]",insulin secretion stimulation [5],viability decrease [6],tube area decrease [7],GLP1 secretion stimulation [8],inhibition of viability [9],viability decrease (inhibition) [10],viability decrease (inhibition) [11],inhibition [12],fluorescence ratio [13],inhibition [14],inhibition [15],fluorescence ratio [16]
Cc1scc2c1N(C(=O)CN1CCN(C)CC1)c1ccccc1NC2=O,42.9% (inactive) and 96% (inactive) and 50.1% (inactive),49.7% and 86.8% and 142%,-3% (inactive),1 (inactive),1% (inactive),1.6,4% (inactive),-15.9% (inactive),-6.3% (inactive),-2.6% (inactive),-4.6% (inactive),2% (inactive),1.4% (active),10.3% (inactive),–,–,–,–
CC(CN(C)C)CN1c2ccccc2CCc2ccccc21 (stereo not drawn),54.2% (inactive) and 101% (inactive) and 48.3% (inactive),103% and 83.8% and 93.4%,-4% (inactive),1 (inactive),-1.5% (inactive),-0.7,2.4% (inactive),-139% (inactive),13.4% (inactive),4.5% (inactive),55.4% (active),136% (active),1.5% (inactive),13.6% (inactive),–,–,–,–
CC[N+](CC)(CC)CCOc1cccc(OCC[N+](CC)(CC)CC)c1OCC[N+](CC)(CC)CC,–,–,-2% (inactive),1 (inactive),-0.5% (inactive),-1.4,-1.3% (inactive),-8.1% (inactive),-2.2% (inactive),1.9% (inactive),8.8% (inactive),-6.2% (inactive),-5.3% (inactive),7.66% (inactive),–,–,–,–
C[C@H]1c2cccc(O)c2C(O)=C2C(=O)[C@]3(O)C(O)=C(C(N)=O)C(=O)[C@@H](N(C)C)[C@@H]3[C@@H](O)[C@@H]21,95% (inactive) and 57.5% (inactive) and 31.3% (inactive),76.2% and 97.6% and 73.5%,-1% (inactive),1 (inactive),-0.3% (inactive),3.8,-0.5% (inactive),92.4% (active),-4.2% (inactive),2.6% (inactive),68.1% (active),61.1% (active),90.9% (active),9.31% (inactive),–,–,–,–
Cc1nc2sccn2c(=O)c1CCN1CCC(=C(c2ccc(F)cc2)c2ccc(F)cc2)CC1,16.8% (inactive),91.8%,0% (inactive),0.9 (inactive),13.4% (inactive),4.3,2% (inactive),86.2% (active),28.7% (inactive),10.9% (inactive),90.6% (active),133% (active),105% (active),13.5% (inactive),–,–,–,–
COc1ccc2[nH]cc(CCNC(C)=O)c2c1,–,–,-3% (inactive),1 (inactive),0.2% (inactive),-0.2,-2.5% (inactive),-6.45% (inactive),-3.4% (inactive),4.5% (inactive),-6.9% (inactive),20.8% (inactive),7.55% (inactive),6.51% (inactive),–,–,–,–
Oc1c(Cl)cc(Cl)c(Cl)c1Cc1c(O)c(Cl)cc(Cl)c1Cl,-3.37% (inactive) and -0.17% (inactive) and -0.05% (inactive),54.9% and 42.6% and 53.4%,–,–,15% (inactive),8.3,-3.4% (inactive),117% (active),108% (active),17.4% (inactive),124% (active),149% (active),101% (active),-10.3% (inactive),1.01 (inactive),15.9% (inactive),20.1% (inactive),0.92 (inactive)
C=CCc1ccccc1OCC(O)CNC(C)C (stereo not drawn),48.8% (inactive) and 53.9% (inactive) and 74.6% (inactive),101% and 91.5% and 140%,-4% (inactive),1 (inactive),0.1% (inactive),-0.5,2.2% (inactive),-6.8% (inactive),-1.1% (inactive),1.4% (inactive),34.3% (inactive),27.3% (inactive),12% (inactive),-12.3% (inactive),–,–,–,–
COc1ccc(CCN(C)CCCC(C#N)(c2ccc(OC)c(OC)c2)C(C)C)cc1OC (stereo not drawn),–,–,-3% (inactive),1 (inactive),0.2% (inactive),0.5,6.3% (inactive),-4.2% (inactive),-13.1% (inactive),-4% (inactive),27.3% (inactive),20.2% (inactive),-13.8% (inactive),10.8% (inactive),–,–,–,–
CCCCC1C(=O)N(c2ccccc2)N(c2ccccc2)C1=O,85.8% (inactive) and 69.9% (inactive) and 33.4% (inactive),73% and 101% and 70.5%,-4% (inactive),1 (inactive),-2% (inactive),-0.9,-1.7% (inactive),-11.7% (inactive),0.7% (inactive),-3.3% (inactive),9.25% (inactive),13.6% (inactive),-12.9% (inactive),1.47% (inactive),–,–,–,–
CNC[C@H](O)c1cccc(O)c1,64.7% (inactive) and 44.2% (inactive),77.3% and 99.6%,-1% (inactive),1 (inactive),1.9% (inactive),1.7,0% (inactive),-4.6% (inactive),-2.9% (inactive),1.4% (inactive),3.8% (inactive),12.3% (inactive),-9.9% (inactive),10.8% (inactive),–,–,–,–
O=NN(CCCl)C(=O)NCCCl,30.7% (inactive),104%,-4% (inactive),1 (inactive),4.9% (inactive),1.3,-0.1% (inactive),-5.7% (inactive),23.1% (inactive),2.2% (inactive),-16.5% (inactive),18.8% (inactive),-24.6% (inactive),0.0871% (inactive),–,–,–,–
CCCC(C(=O)OCCN(CC)CC)(c1ccccc1)c1ccccc1,-0.02% (active) and 10.3% (inactive) and 0.005% (inactive),85.1% and 64.2% and 90.3%,-6% (inactive),0.9 (inactive),0% (inactive),1.1,5.7% (inactive),52.5% (active),9.6% (inactive),11.5% (inactive),86.3% (active),76.5% (active),62.5% (active),3.92% (inactive),–,–,–,–
Nc1ccc(S(=O)(=O)Nc2ccnn2-c2ccccc2)cc1,33% (inactive) and 120% (inactive) and 106% (inactive),49.4% and 69.4% and 93.2%,1% (inactive),1 (inactive),0.1% (inactive),-0.2,-1.3% (inactive),-8.8% (inactive),-4.8% (inactive),3.3% (inactive),-9.2% (inactive),6.4% (inactive),-3.95% (inactive),-9.54% (inactive),–,–,–,–
CSc1ccc2c(c1)C(N1CCN(C)CC1)Cc1ccccc1S2 (stereo not drawn),74.1% (inactive) and 71.4% (inactive) and 63.7% (inactive),72.2% and 69.9% and 104%,-5% (inactive),0.9 (inactive),61.9% (active),1.4,30.7% (active),111% (active),61.8% (active),19.2% (inactive),113% (active),132% (active),102% (active),-11.1% (inactive),–,–,–,–
CCC1(C)CC(=O)NC1=O (stereo not drawn),–,–,0% (inactive),1 (inactive),0.2% (inactive),-0.3,0% (inactive),-17.5% (inactive),-2.9% (inactive),-2.3% (inactive),-5.57% (inactive),-27.9% (inactive),-7.1% (inactive),-0.667% (inactive),–,–,–,–
CCN(CC)C(C)CN1c2ccccc2Sc2ccccc21 (stereo not drawn),77.1% (inactive) and 61.6% (inactive) and 39% (inactive),89.3% and 65.2% and 91.5%,-1% (inactive),1 (inactive),3.4% (inactive),0.5,7.3% (active),-28.5% (inactive),25% (inactive),4.8% (inactive),69.2% (active),109% (active),76.9% (active),-5.57% (inactive),–,–,–,–
CC(=O)N[C@@H](CS)C(=O)O,106% (inactive) and 79.1% (inactive),72.7% and 91.5%,0% (inactive),0.9 (inactive),2.6% (inactive),-1.4,0.8% (inactive),-18.8% (inactive),18% (inactive),0.7% (inactive),-0.95% (inactive),0.1% (inactive),7.4% (inactive),-17.2% (inactive),–,–,–,–
Cc1cc(C(C)(C)C)cc(C)c1CC1=NCCN1,–,–,1% (inactive),1 (inactive),0.1% (inactive),1,0.2% (inactive),-61.3% (inactive),5.9% (inactive),4.3% (inactive),18.3% (inactive),2.6% (inactive),14.6% (inactive),-1.59% (inactive),–,–,–,–
C[N+]1(CCCCC[N+]2(C)CCCC2)CCCC1,24.8% (inactive) and 111% (inactive) and 94.9% (inactive),48.6% and 96% and 89.3%,4% (inactive),1 (inactive),-1.8% (inactive),0.5,2.5% (inactive),-7% (inactive),-11.3% (inactive),-1.6% (inactive),-2.5% (inactive),-8.4% (inactive),6.3% (inactive),10.2% (inactive),–,–,–,–
CN(C)[C@@H]1C(=O)C(C(N)=O)=C(O)[C@@]2(O)C(=O)C3=C(O)c4c(O)ccc(Cl)c4[C@@H](O)[C@H]3C[C@@H]12,68.4% (inactive) and 96.7% (inactive) and 81.2% (inactive),95.5% and 71.1% and 88.6%,-3% (inactive),1 (inactive),6.3% (inactive),4.3,0.9% (inactive),-29.7% (inactive),17.3% (inactive),10.2% (inactive),57% (active),107% (active),94.7% (active),0.718% (inactive),–,–,–,–
CCn1cc(C(=O)O)c(=O)c2cc3c(cc21)OCO3,–,–,-1% (inactive),1 (inactive),0.2% (inactive),0.8,-1.3% (inactive),-16% (inactive),12.1% (inactive),-1.5% (inactive),-19.5% (inactive),8.3% (inactive),7.15% (inactive),15.6% (inactive),–,–,–,–
